Source: PubChem BioAssay (NCI)
This is part of a sample that, as a whole, favours compounds with a hit. Of some 79,000 tested, about 15% had one in any assay. Active and inactive are the calls of the source. Cut-off read from the data, not from the text of the source: active = growth inhibition above about 70%; inactive = the rest.

Assay: NCI Yeast Anticancer Drug Screen. Data for the rad50 strain (AID 155);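 note: 0% = growth of vehicle-only cultures of the same strain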
Settings: S. cerevisiae rad50 strain growth inhibition, hits give high values
Description: Growth inhibition of yeast strains with defined genetic alterations is measured as a screen for potential anti-cancer activity. Selected strains with alterations in DNA damage repair or cell cycle control were exposed to compounds and growth inhibition was measured relative to vehicle treated controls. The strain used in this assay is rad50

[1] = at 5.0 µM (retest, dose inferred, filed as 0.5)
[2] = at 50.0 µM (retest, dose inferred, filed as 5.0)

Compound: O=C1OC(/C=C/c2ccccc2)Sc2ccccc21 (stereo not given)
- growth inhibition (at 1.2 µM): 3% (inactive)
- growth inhibition (at 3.7 µM): 4% (inactive)
- growth inhibition [1]: -16% (inactive)
- growth inhibition (at 11.0 µM): 10% (inactive)
- growth inhibition (at 33.0 µM): 14% (inactive)
- growth inhibition [2]: 1% (inactive)
- growth inhibition (at 50.0 µM): -0.5% (inactive)
- growth inhibition (at 100.0 µM): 27% (inactive)

Compound: O=S(=O)(O)c1ccc2c(N=Nc3c(O)ccc4ccccc34)cccc2c1
- growth inhibition (at 1.2 µM): 4% (inactive)
- growth inhibition (at 3.7 µM): 14% (inactive)
- growth inhibition [1]: 26% (inactive)
- growth inhibition (at 11.0 µM): 56% (inactive)
- growth inhibition (at 33.0 µM): 71% (active)
- growth inhibition [2]: 82% (active)
- growth inhibition (at 50.0 µM): 91.8% (active)
- growth inhibition (at 100.0 µM): 85% (active)

Compound: COc1cc(C(C)C(C(=O)O)C(=O)C(=O)O)cc(OC)c1OC (stereo not given)
- growth inhibition (at 1.2 µM): 3% (inactive)
- growth inhibition (at 3.7 µM): 3% (inactive)
- growth inhibition [1]: -41% (inactive)
- growth inhibition (at 11.0 µM): 4% (inactive)
- growth inhibition (at 33.0 µM): 5% (inactive)
- growth inhibition [2]: -9% (inactive)
- growth inhibition (at 50.0 µM): 0.85% (inactive)
- growth inhibition (at 100.0 µM): 4% (inactive)

Compound: COc1ccc(C(=O)NCCN(C)C)c2nc3ccccc3cc12
- growth inhibition (at 1.2 µM): 45% (inactive)
- growth inhibition (at 3.7 µM): 77% (active)
- growth inhibition [1]: 73% (active)
- growth inhibition (at 11.0 µM): 93% (active)
- growth inhibition (at 33.0 µM): 95% (active)
- growth inhibition [2]: 95% (active)
- growth inhibition (at 50.0 µM): 82.5% (active)
- growth inhibition (at 100.0 µM): 94% (active)

Compound: NNc1nnc(-c2ccccc2)nc1Cc1ccccc1
- growth inhibition (at 1.2 µM): 4% (inactive)
- growth inhibition (at 3.7 µM): -1% (inactive)
- growth inhibition [1]: -35% (inactive)
- growth inhibition (at 11.0 µM): 10% (inactive)
- growth inhibition (at 33.0 µM): 96% (active)
- growth inhibition [2]: -4% (inactive)
- growth inhibition (at 50.0 µM): 67.1% (inactive)
- growth inhibition (at 100.0 µM): 93% (active)
